Screening results (PubChem)
Luciferase inh = Firefly luciferase inhibition profiling of diverse chemical library using quantitative high-throughput screening | Luciferin 4-monooxygenase (Photinus pyralis), P08659 | purified P. pyralis luciferase, luminescence, biochemical | Potency, µM (series often up to 115 µM), most hits filed as inhibitors | hit rate 2.5% among 76,000; also: nearly all actives have a fitted effect of over 65% in size
Target sequence (P08659 whole entry, looked up): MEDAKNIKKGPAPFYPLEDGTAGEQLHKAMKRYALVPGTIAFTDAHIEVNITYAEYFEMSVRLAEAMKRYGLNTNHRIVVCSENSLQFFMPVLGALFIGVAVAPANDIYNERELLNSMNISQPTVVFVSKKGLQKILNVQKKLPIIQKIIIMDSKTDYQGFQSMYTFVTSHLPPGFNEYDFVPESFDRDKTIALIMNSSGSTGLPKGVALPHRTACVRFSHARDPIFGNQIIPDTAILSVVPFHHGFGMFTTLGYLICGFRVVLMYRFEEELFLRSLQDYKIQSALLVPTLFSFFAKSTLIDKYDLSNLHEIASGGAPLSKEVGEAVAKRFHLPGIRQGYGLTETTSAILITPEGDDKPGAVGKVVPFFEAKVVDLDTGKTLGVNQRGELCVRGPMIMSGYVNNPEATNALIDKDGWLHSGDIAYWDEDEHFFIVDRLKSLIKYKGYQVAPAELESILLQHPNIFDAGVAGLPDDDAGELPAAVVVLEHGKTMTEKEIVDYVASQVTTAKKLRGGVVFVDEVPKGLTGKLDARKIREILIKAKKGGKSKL
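Luminescence read by CCD imaging after purified firefly luciferase (10nM final) was added to substrate buffer holding 10uM D-luciferin and 10uM ATP, pH 7.5, pre-dosed with compound.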
HEK cytotox = Cytotoxic Profiling in HEK 293 Cell Line of Diverse Libraries Using Quantitative High-Throughput Screening | HEK 293 viability, ATP luminescence (CellTiter-Glo), 48-72 h | Potency, µM (top dose mostly 115 µM), for inactives: at the top dose activity change, negative = cytotoxicity, usual class: inhibitors | hit rate 6.6% among 94,000 | AID 1345083, 2018; also: nearly all actives have a fitted effect of over 60% in size
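Read-out: CellTiter-Glo ATP luminescence. Cells: HEK 293, 250 cells/well. Exposure: 48 or 72 hr, 37 degree Celsius.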
NPR1 antag = Natriuretic polypeptide receptor (hNpr1) antagonism - Primary qHTS; Atrial natriuretic peptide receptor 1 (Homo sapiens), P16066; HEK293 hNpr1 GloSensor cGMP, ANP-stimulated luminescence; Potency, µM (top dose mostly 46.3 µM), for the others: at the highest dose activity change, negative = inhibition, actives largely listed as inhibitors; hit rate 1.6% among 76,000; AID 1347048, 2019; calls by dose curve; also: nearly all actives have a fitted effect of over 60% in size
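HEK293 cells stably expressing human Npr1 and cGMP GloSensor pGS-40F, loaded 2 h with 2% GloSensor reagent, given compound 30 min at room temperature. Luminescence read before and 20 min after 0.1 nM hNppA.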
3T3 cytotox = Cytotoxic Profiling in NIH 3T3 Cell Line of Diverse Libraries Using Quantitative High-Throughput Screening | Potency, µM (titrated, usually from 96.7 µM), without a hit: top-dose activity change, negative = cytotoxicity, usual class: inhibitors | NIH 3T3 viability, CellTiter-Glo ATP luminescence, 48-72 h | hit rate 4.3% among 94,000; also: nearly all actives have a fitted effect of over 55% in size
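NIH 3T3 cells at 400 cells/well received 23 nL of compound by pintool and were incubated 48 or 72 h at 37 °C. Viability was read as ATP-coupled CellTiter-Glo luminescence.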
Starred values were filed as active, the others as inactive; i = inactive; ? = inconclusive; . = not tested or not shown; [ ] = another dose, or the depositor's remark. Hits are enriched below; roughly 11% of the tested compounds scored in any of these assays. Unless noted, calls follow the shape of the dose curve; as a rule, active = well fitted curve in the direction sought with a large enough effect; inconclusive = small, poorly fitted or top-dose-only effect, or another doubt; inactive = no such curve, though single readings can be large; an effect the other way counts as inactive or inconclusive. % is scaled to controls: 0 for no effect and ±100 for the full control effect; potency is read from the fitted curve at half-maximal effect.

SMILES	Luciferase inh	HEK cytotox	NPR1 antag	3T3 cytotox
O=C1NC2(CCN(Cc3ccccc3)C2)COc2ccccc21 (stereo not drawn)	i	?	1.6%[70.6 µM]	?
CCc1cc(=O)n(CC(=O)Nc2cccc(C(C)C)c2)c(N2CCOCC2)n1	i	?	?	?
CN(CCC1CCOCC1)C(=O)c1cc(COc2ccccc2F)[nH]n1	i	11.1%	3.5%	i
CC(C)(C)c1cnc([C@@H]2COCCN2Cc2ccccc2O)[nH]1	i	-19.5%[172 µM]	1.4%[70.6 µM]	-16.6%[174 µM]
COc1ccc(-c2c(C(=O)NC3CCCCCC3)nc3sccn23)cc1	.	44.7µM*	.	-22.3%
COc1ccc(C(=O)Nc2nc3c(s2)C[C@@H]2[C@](C)(CO)[C@H](O)CC[C@@]2(C)[C@@H]3CC(=O)NCc2ccco2)cc1	i	79.4µM*	1.2%	?
CNC(=O)c1cc(C)nc2onc(C3CCCN3C(=O)C3CCCCC3)c12 (stereo not drawn)	.	-9.6%	.	-28.4%
O=C(Cc1cccn1-c1cccc(Cl)c1)NCCCN1CCCC1	i	-5.2%	-9.4%	-1.9%
CCOc1cc(C(=O)N2CCC(Cc3nc(-c4cnccn4)no3)CC2)cc(OCC)c1OCC	i	-14.7%	-2.9%	?
COc1cccc(-c2ccccc2NC(=O)C2CCN(Cc3ccc(F)cc3)CC2)c1	i	31.6µM*	-25.5%	22.4µM*
CC1(COc2ccc3[nH]ccc3c2)COc2ccc(C(=O)NCC3CCOCC3)cc2N1 (stereo not drawn)	i	?	-4.3%[70.6 µM]	-16.6%[138 µM]
O=C(c1ccc(-c2cncnc2)cc1)N1CCC(N[S+](=O)([O-])c2cccs2)CC1	.	-4.4%	.	-25.6%
O=C(NCc1ccccc1)c1cnc2n1CCN(Cc1ccc(F)cc1)CC2	i	28.2µM*	-11.4%[70.6 µM]	?
COCc1ccc2c(c1)c(OC(C)(C)C(=O)N1CCN(C)CC1)nn2CCC(C)C	i	?	-0.8%[70.6 µM]	-27.6%[138 µM]
Cc1cc(C)c(CNC(=O)c2cc(-c3cnn(C)c3)cc3c2OCCN3C(C)C)c(=O)[nH]1	i	?	4.6%[70.6 µM]	?
O=C(Nc1ccc(F)cc1F)N1C[C@@H](F)[C@@H](OCc2nc3ccccc3[nH]2)C1	i	-0.4%[172 µM]	-2.2%[70.6 µM]	-3.3%[138 µM]
O=C1Nc2ccccc2CN(Cc2ccc(C(F)(F)F)cc2)C12CCNCC2	.	28.2µM*	.	22.4µM*
COCCCNC(=O)c1ccc2nnc(C3CCCC3)n2c1	.	-0.8%[172 µM]	.	-22.4%[138 µM]
O=C(Nc1ccc2c(c1)OCCO2)N1CCCC(Cn2cnc3cccnc32)C1 (stereo not drawn)	28.2µM*	6.3%	2.9%	-0.9%
COCC(=O)N1CCN(C(=O)c2cccc(F)c2)C[C@H]1C(=O)OC	i	-15.1%[172 µM]	-0.1%[70.6 µM]	-14.6%[174 µM]
Cc1cc(C)c(CNC(=O)c2nc(-c3ccnn3C)cc3c2ccn3C(C)C)c(=O)[nH]1	i	?	-0.7%[70.6 µM]	89.1µM*
O=C(NCCc1ccc(F)cc1)C1CCN(c2nccc(Nc3ccccc3F)n2)CC1	.	28.2µM*	.	?
Cc1ccc(C(=O)Nc2cc(C3CCCC3)nn2C)cc1	.	?	.	-23.5%[138 µM]
COc1ccc(-c2nnc(C[C@@H]3C[C@@H](C(C)C)[C@H](CN(C)CCc4ccccn4)C=C3C)o2)cc1	i	22.4µM*	-7.7%	35.5µM*
CCOCCn1c(=O)[nH]c2cc(C(=O)NCCc3ccc(C)s3)ccc21	39.8µM*	?	3.9%	-24.5%
SMILES	Luciferase inh	HEK cytotox	NPR1 antag	3T3 cytotox
COc1ccc(-c2cccc(C(=O)N3CCC(NC(=O)c4ccccc4F)CC3)c2)nn1	.	-1.8%	.	-4.1%
O=C(N[C@H]1CO[C@H]2[C@@H]1OC[C@@H]2n1cc(CC2CCCCC2)nn1)C1CC1	i	-26.6%[172 µM]	-14.9%[70.6 µM]	31.6µM*
Cc1c(Cl)cccc1NC(=O)C[C@H]1NC(=O)c2ccccc2NC1=O	i	44.7µM*	1.6%	?
Cc1nnc(-c2cc(C(=O)NC3CCOCC3)ccn2)n1CCc1ccccc1	i	i	3.6%[70.6 µM]	89.1µM*
O=C(NCc1ccc(F)cc1)c1ccc2nnc(Cc3ccc(Cl)cc3)n2c1	.	39.8µM*	.	?
CC(C)CCNC(=O)c1cccc2c1CCN2S(=O)(=O)c1ccccc1F	i	?	?	?
O=C(C1CCC1)N1CCCC(n2cc(-c3nc(-c4ccccc4)no3)nn2)C1 (stereo not drawn)	39.8µM*	?	?	?
O=C(NCCc1ccccc1F)C1CCc2nnc(-c3cccc(C(F)(F)F)c3)n21 (stereo not drawn)	.	-27.0%	.	?
Cc1ccc(OCC(=O)N2CCC(CCOc3ccc(F)cc3)C2)cc1 (stereo not drawn)	i	?	-18.8%	?
Cc1cc2cc(-c3c(C)noc3C)nc(NCCN(C)C)c2o1	i	100µM*	-3.0%[70.6 µM]	?
O=C1N(CCCCOc2ccccc2)c2ccccc2NC12CCNCC2	i	20µM*	-16.9%	?
Cc1noc([C@@H]2CN(Cc3ccccc3OC(C)C)C[C@H]2CO)n1	i	-14.5%	1.0%	-16.8%
O=C(c1ccc(F)cc1)N1CCC(Cc2nc(C3CCOCC3)no2)CC1	i	?	?	?
CCC1Oc2ccc(NC(=O)Cc3ccc(F)cc3)cc2CN(Cc2ccccc2F)C1=O (stereo not drawn)	i	44.7µM*	-15.4%	?
CCOC(=O)[C@@H]1CN(C(=O)OC)[C@H]2c3ccc(OC)cc3O[C@@H]12	.	?	.	-13.0%
Cc1noc(C)c1CN1C[C@@H]2[C@H](C1)N(CCOc1ccccc1)C(=O)C(C)(C)[S+]2(=O)[O-]	i	-22.8%	-1.3%	15.8µM*
CCCc1ccc2oc(C(=O)N(C)Cc3snnc3C)c(C)c2c1	?	39.8µM*	1.1%	?
COc1ccc(C(C)C)cc1CN1CCCC(CNC(C)=O)C1 (stereo not drawn)	i	-27.6%	3.4%	-5.1%
COCCN1C(=O)CCC2(C(=O)NCCCc3ccccc3)CCCC=C12 (stereo not drawn)	i	-1.2%	1.4%	1.4%
c1ccc(Oc2cc3c(cn2)NCCN(Cc2cnc[nH]2)C3)cc1	i	?	-27.3%[70.6 µM]	-25.0%[138 µM]
Cc1ccc(C2NC(=O)N(CC(=O)Nc3ccc(F)c(F)c3)C3=C2C(=O)OC3)cc1 (stereo not drawn)	i	20µM*	-13.4%	?
O=C(NCc1cccc(C(F)(F)F)c1)C1CCCN(Cc2cccc(-c3ccsc3)c2)C1 (stereo not drawn)	.	31.6µM*	.	12.6µM*
